# PubChem BioAssay (NCI)
# Compounds without any hit were thinned out: in the full panel of roughly 79,000, 15% have a hit. Values without a mark were called inactive. Active and inactive are the calls of the source. Cut-off read from the data, not from the text of the source: active = growth inhibition above about 70%; inactive = the rest.
# What was measured:
# [1] = NCI Yeast Anticancer Drug Screen. Data for the rad50 strain (AID 155);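 note: 0% = growth of vehicle-only cultures of the same strain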; settings: S. cerevisiae rad50 strain growth inhibition, stronger effect = higher value
# In short: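 DNA repair mutant yeast, compound exposure, growth read-out; inhibition is taken relative to vehicle.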
# [2] = NCI Yeast Anticancer Drug Screen. Data for the mec2-1 strain (AID 157); settings: S. cerevisiae mec2-1 strain, stronger effect = higher value
# In short: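 Growth inhibition is read against vehicle-treated controls after compound exposure of the mec2-1 yeast strain, which is defective in DNA damage repair or cell cycle control.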
# [3] = NCI Yeast Anticancer Drug Screen. Data for the sgs1 mgt1 strain (AID 161);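 note: 0% = growth of cultures given vehicle only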; settings: S. cerevisiae sgs1 mgt1 strain, stronger effect = higher value
# In short: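 Compounds are added to genetically altered yeast, and growth is compared with cultures given vehicle alone to give percent inhibition.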
# [4] = NCI Yeast Anticancer Drug Screen. Data for the cln2 rad14 strain (AID 165);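 note: 0% = growth equal to vehicle treated cultures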; settings: S. cerevisiae cln2 rad14 strain, stronger effect = higher value
# In short: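 Growth inhibition, relative to vehicle-treated controls, is the read-out. The test organism is a yeast strain with defined genetic alterations, cln2 rad14.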
# [5] = NCI Yeast Anticancer Drug Screen. Data for the bub3 strain (AID 167); settings: S. cerevisiae bub3 mutant strain, stronger effect = higher value
# In short: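 In this screen, a yeast mutant lacking normal mitotic checkpoint function is challenged with compound. Relative growth versus vehicle gives the inhibition value.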
# [6] = NCI Yeast Anticancer Drug Screen. Data for the mlh1 rad18 strain (AID 175); settings: S. cerevisiae mlh1 rad18 strain growth inhibition, stronger effect = higher value
# In short: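 Cells of a genetically altered yeast strain, deficient in DNA damage repair, were treated with compound. Their growth was then compared with that of vehicle-treated cultures to give inhibition.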
# [7] = at 5.0 µM (retest, dose inferred, filed as 0.5)
# [8] = at 50.0 µM (retest, dose inferred, filed as 5.0)
Structure (SMILES),"growth inhibition [1, 7]","growth inhibition [1, 8]",growth inhibition ([1]; at 50.0 µM),"growth inhibition [2, 7]","growth inhibition [2, 8]",growth inhibition ([2]; at 50.0 µM),"growth inhibition [3, 7]","growth inhibition [3, 8]",growth inhibition ([3]; at 50.0 µM),"growth inhibition [4, 7]","growth inhibition [4, 8]",growth inhibition ([4]; at 50.0 µM),"growth inhibition [5, 7]","growth inhibition [5, 8]",growth inhibition ([5]; at 50.0 µM),"growth inhibition [6, 7]","growth inhibition [6, 8]",growth inhibition ([6]; at 50.0 µM)
[C-]#[O+].[Cl][Sn]([Cl])[Cl].[Cl][Sn]([Cl])[Cl].[Pt].c1ccncc1,-11%,97% (active),56.2%,9%,95% (active),54.8%,3%,98% (active),75.3% (active),3%,78% (active),41.8%,-13%,47%,62.1%,-1%,98% (active),70.5% (active)
O=[N+]([O-])c1ccc([N+](=O)[O-])c2ccccc12,37%,99% (active),86.5% (active),47%,99% (active),61.7%,61%,97% (active),91.1% (active),82% (active),97% (active),67.9%,45%,95% (active),85.7% (active),31%,99% (active),22.8%
O=c1c2ccccc2[nH]c(=S)n1-c1cccc(C(F)(F)F)c1,65%,69%,72.2% (active),49%,59%,76.3% (active),55%,59%,77% (active),52%,48%,61.7%,71% (active),77% (active),77.7% (active),79% (active),81% (active),69.2%
NC1=NC(=O)N2CC12 (stereo unspecified),30%,36%,48.5%,13%,7%,-9.3%,25%,16%,8.2%,20%,15%,11.4%,21%,18%,7%,29%,52%,6.4%
COc1ccc(/C=C\[N+](=O)[O-])cc1OC,47%,97% (active),99.4% (active),27%,99% (active),99.7% (active),25%,99% (active),99.7% (active),12%,99% (active),99% (active),14%,99% (active),99.3% (active),28%,99% (active),99.5% (active)
COc1ccccc1[As]=[As]c1ccccc1OC (stereo unspecified),30%,99% (active),99.5% (active),20%,99% (active),99.5% (active),48%,99% (active),99.4% (active),34%,99% (active),98.3% (active),85% (active),99% (active),99.3% (active),75% (active),99% (active),99.3% (active)
CCCCCCCCCCCCCCCCCC[N+](C)(C)C (tested in a mixture with another compound),99% (active),99% (active),2.1%,98% (active),99% (active),13.1%,99% (active),99% (active),73.5% (active),78% (active),98% (active),13.2%,99% (active),97% (active),-1.15%,99% (active),99% (active),-2.5%
